Data as given in paper PMC11006913.
Where a chain is given by its changes, count along the chain named.

Key:
Test in all cases: PBM; 200 nM protein, PBS
Conditions in all cases: dsDNA, one strand shown
HOXB6 [1] = target: HOXB6 (Homo sapiens, UniProt P17509 132-218, K202E)
ALX3 [2] = target: ALX3 (Homo sapiens, UniProt O95076 139-225, N203Q)
ALX3 [3] = target: ALX3 (Homo sapiens, UniProt O95076 139-225)
ALX3 [4] = target: ALX3 (Homo sapiens, UniProt O95076 139-225, L168Q)
ALX3 [5] = target: ALX3 (Homo sapiens, UniProt O95076 139-225, L168V)
ALX3 (Homo sapiens, UniProt O95076 139-225, L168V), sequence (O95076 139-225 L168V): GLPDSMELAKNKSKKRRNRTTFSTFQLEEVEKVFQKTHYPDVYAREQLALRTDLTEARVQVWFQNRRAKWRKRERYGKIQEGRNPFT

ALX3 [6] = target: ALX3 (Homo sapiens, UniProt O95076 139-225, N203S)
ALX3 (Homo sapiens, UniProt O95076 139-225, N203S), sequence (O95076 139-225 N203S): as the sequence (O95076 139-225 L168V) above, with V30L, N65S counted along it

HOXB6 [7] = target: HOXB6 (Homo sapiens, UniProt P17509 132-218)
HOXB6 (Homo sapiens, UniProt P17509 132-218), sequence (P17509 132-218): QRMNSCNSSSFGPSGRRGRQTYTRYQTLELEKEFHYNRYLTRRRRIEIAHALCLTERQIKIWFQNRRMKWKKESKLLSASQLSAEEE

HOXD13 [8] = target: HOXD13 (Homo sapiens, UniProt P35453 263-343, T313R)
HOXD13 (Homo sapiens, UniProt P35453 263-343, T313R), sequence (P35453 263-343 T313R): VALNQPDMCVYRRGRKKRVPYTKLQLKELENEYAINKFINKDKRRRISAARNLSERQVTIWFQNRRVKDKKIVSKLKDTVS

HOXD13 [9] = target: HOXD13 (Homo sapiens, UniProt P35453 263-343)
HOXD13 (Homo sapiens, UniProt P35453 263-343), sequence (P35453 263-343): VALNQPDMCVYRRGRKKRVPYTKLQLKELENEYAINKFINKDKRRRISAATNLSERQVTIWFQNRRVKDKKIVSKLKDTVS

HOXD13 [10] = target: HOXD13 (Homo sapiens, UniProt P35453 263-343, T313A)
HOXD13 (Homo sapiens, UniProt P35453 263-343, T313A), sequence (P35453 263-343 T313A): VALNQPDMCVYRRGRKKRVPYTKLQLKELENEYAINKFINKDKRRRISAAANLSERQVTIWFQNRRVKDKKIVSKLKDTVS

NKX2-4 [11] = target: T1, NKX2-4 (Homo sapiens, UniProt Q9H2Z4 175-261)
T1 sequence: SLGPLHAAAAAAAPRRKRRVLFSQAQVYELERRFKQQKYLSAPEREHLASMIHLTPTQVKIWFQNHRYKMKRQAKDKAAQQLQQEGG

NKX2-4 [12] = target: T2, NKX2-4 (Homo sapiens, UniProt Q9H2Z4 175-261, R246Q)
T2 sequence: T1 sequence with R72Q

SIX6 [13] = target: T3, SIX6 (Homo sapiens, UniProt O95475 114-200, L143M)
T3 sequence: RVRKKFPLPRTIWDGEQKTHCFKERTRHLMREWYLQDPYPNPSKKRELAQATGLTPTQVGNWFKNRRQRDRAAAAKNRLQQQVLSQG

SIX6 [14] = target: T4, SIX6 (Homo sapiens, UniProt O95475 114-200, L167V)
T4 sequence: T3 sequence with M30L, L54V

NKX2-6 [15] = target: T5, NKX2-6 (Homo sapiens, UniProt A6NCS4 118-204, R150C)
T5 sequence: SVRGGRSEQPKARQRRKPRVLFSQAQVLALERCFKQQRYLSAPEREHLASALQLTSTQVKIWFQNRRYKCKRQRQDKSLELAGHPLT

NKX2-6 [16] = target: T6, NKX2-6 (Homo sapiens, UniProt A6NCS4 118-204)
T6 sequence: T5 sequence with C33R

NKX2-6 [17] = target: T7, NKX2-6 (Homo sapiens, UniProt A6NCS4 118-204, F151L)
T7 sequence: T5 sequence with C33R, F34L

MSX2 [18] = target: MSX2 (Homo sapiens, UniProt P35548 130-214, R199I)
MSX2 (Homo sapiens, UniProt P35548 130-214, R199I), sequence (P35548 130-214 R199I): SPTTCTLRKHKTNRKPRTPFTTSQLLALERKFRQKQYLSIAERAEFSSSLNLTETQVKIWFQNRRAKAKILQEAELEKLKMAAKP

ALX1 [19] = target: ALX1 (Homo sapiens, UniProt Q15699 118-204, L144V)
ALX1 (Homo sapiens, UniProt Q15699 118-204, L144V), sequence (Q15699 118-204 L144V): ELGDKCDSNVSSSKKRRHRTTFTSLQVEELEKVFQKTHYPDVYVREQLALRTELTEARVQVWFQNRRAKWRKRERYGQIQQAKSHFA

ALX1 [20] = target: ALX1 (Homo sapiens, UniProt Q15699 118-204, L144R)
ALX1 (Homo sapiens, UniProt Q15699 118-204, L144R), sequence (Q15699 118-204 L144R): as the sequence (Q15699 118-204 L144V) above, with V27R counted along it

MSX2 [21] = target: MSX2 (Homo sapiens, UniProt P35548 130-214)
MSX2 (Homo sapiens, UniProt P35548 130-214), sequence (P35548 130-214): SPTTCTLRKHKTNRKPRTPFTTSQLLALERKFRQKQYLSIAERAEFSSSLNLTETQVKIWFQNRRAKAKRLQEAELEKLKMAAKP

MSX2 [22] = target: MSX2 (Homo sapiens, UniProt P35548 130-214, F161Y)
MSX2 (Homo sapiens, UniProt P35548 130-214, F161Y), sequence (P35548 130-214 F161Y): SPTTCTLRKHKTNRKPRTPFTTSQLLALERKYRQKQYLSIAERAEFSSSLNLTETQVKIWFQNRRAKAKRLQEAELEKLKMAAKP

NKX3-2 [23] = target: NKX3-2 (Homo sapiens, UniProt P78367 192-278, P234S)
NKX3-2 (Homo sapiens, UniProt P78367 192-278, P234S), sequence (P78367 192-278 P234S): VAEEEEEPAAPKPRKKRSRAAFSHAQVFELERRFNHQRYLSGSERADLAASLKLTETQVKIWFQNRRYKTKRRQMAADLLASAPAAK

ALX1 [24] = target: ALX1 (Homo sapiens, UniProt Q15699 118-204)
ALX1 (Homo sapiens, UniProt Q15699 118-204), sequence (Q15699 118-204): as the sequence (Q15699 118-204 L144V) above, with V27L counted along it

NKX3-2 [25] = target: NKX3-2 (Homo sapiens, UniProt P78367 192-278)
NKX3-2 (Homo sapiens, UniProt P78367 192-278), sequence (P78367 192-278): as the sequence (P78367 192-278 P234S) above, with S43P counted along it

HOXA2 [26] = target: HOXA2 (Homo sapiens, UniProt O43364 129-215, R185T)
HOXA2 (Homo sapiens, UniProt O43364 129-215, R185T), sequence (O43364 129-215 R185T): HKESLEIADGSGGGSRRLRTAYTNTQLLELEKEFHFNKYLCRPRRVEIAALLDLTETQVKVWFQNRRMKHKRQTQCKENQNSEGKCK

HOXA2 [27] = target: HOXA2 (Homo sapiens, UniProt O43364 129-215, R185K)
HOXA2 (Homo sapiens, UniProt O43364 129-215, R185K), sequence (O43364 129-215 R185K): as the sequence (O43364 129-215 R185T) above, with T57K counted along it

HOXA2 [28] = target: HOXA2 (Homo sapiens, UniProt O43364 129-215, Y150S)
HOXA2 (Homo sapiens, UniProt O43364 129-215, Y150S), sequence (O43364 129-215 Y150S): as the sequence (O43364 129-215 R185T) above, with Y22S, T57R counted along it

HOXA2 [29] = target: HOXA2 (Homo sapiens, UniProt O43364 129-215)
HOXA2 (Homo sapiens, UniProt O43364 129-215), sequence (O43364 129-215): as the sequence (O43364 129-215 R185T) above, with T57R counted along it

SIX6 [30] = target: T8, SIX6 (Homo sapiens, UniProt O95475 114-200, L143I)
T8 sequence: T3 sequence with M30I

PROP1 [31] = target: PROP1 (Homo sapiens, UniProt O75360 56-141)
PROP1 (Homo sapiens, UniProt O75360 56-141), sequence (O75360 56-141): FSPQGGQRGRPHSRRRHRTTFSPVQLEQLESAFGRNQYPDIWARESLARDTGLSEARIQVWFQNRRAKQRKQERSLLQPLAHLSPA

PROP1 [32] = target: PROP1 (Homo sapiens, UniProt O75360 56-141, R99H)
PROP1 (Homo sapiens, UniProt O75360 56-141, R99H), sequence (O75360 56-141 R99H): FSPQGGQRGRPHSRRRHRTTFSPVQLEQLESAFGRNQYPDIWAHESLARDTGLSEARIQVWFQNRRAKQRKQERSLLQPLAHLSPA

PROP1 [33] = target: PROP1 (Homo sapiens, UniProt O75360 56-141, F88S)
PROP1 (Homo sapiens, UniProt O75360 56-141, F88S), sequence (O75360 56-141 F88S): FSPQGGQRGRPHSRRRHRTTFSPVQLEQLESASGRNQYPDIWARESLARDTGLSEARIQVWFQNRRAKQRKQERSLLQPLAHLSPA

SIX6 [34] = target: T9, SIX6 (Homo sapiens, UniProt O95475 114-200, T139Q)
T9 sequence: T3 sequence with T26Q, M30L

HOXB6 (Homo sapiens, UniProt P17509 132-218, K202E), sequence (P17509 132-218 K202E): as the sequence (P17509 132-218) above, with K71E counted along it
ALX3 (Homo sapiens, UniProt O95076 139-225), sequence (O95076 139-225): as the sequence (O95076 139-225 L168V) above, with V30L counted along it
ALX3 (Homo sapiens, UniProt O95076 139-225, N203Q), sequence (O95076 139-225 N203Q): as the sequence (O95076 139-225 L168V) above, with V30L, N65Q counted along it
ALX3 (Homo sapiens, UniProt O95076 139-225, L168Q), sequence (O95076 139-225 L168Q): as the sequence (O95076 139-225 L168V) above, with V30Q counted along it

With TACATTAA the binding signal (HOXB6 [1]) was 10 upbm affinity estimate (log intensity, higher = more binding, comparable within an allelic series), the binding signal (ALX3 [2]) was 8.45 upbm affinity estimate (log intensity, higher = more binding, comparable within an allelic series) and the binding signal (ALX3 [3]) was 11 upbm affinity estimate (log intensity, higher = more binding, comparable within an allelic series). For the same sequence, the binding signal (ALX3 [4]) was 9.29 upbm affinity estimate (log intensity, higher = more binding, comparable within an allelic series), the binding signal (ALX3 [5]) was 9.07 upbm affinity estimate (log intensity, higher = more binding, comparable within an allelic series) and the binding signal (ALX3 [6]) was 8.57 upbm affinity estimate (log intensity, higher = more binding, comparable within an allelic series).

For AGCGAGGG, the binding signal (HOXB6 [1]) was 9.04 upbm affinity estimate (log intensity, higher = more binding, comparable within an allelic series) and the binding signal (HOXB6 [7]) was 8.99 upbm affinity estimate (log intensity, higher = more binding, comparable within an allelic series).

In the case of CCACGGGC, the binding signal (HOXB6 [1]) is reported as 9 upbm affinity estimate (log intensity, higher = more binding, comparable within an allelic series), the binding signal (HOXD13 [8]) is reported as 9.41 upbm affinity estimate (log intensity, higher = more binding, comparable within an allelic series) and the binding signal (HOXD13 [9]) is reported as 9.46 upbm affinity estimate (log intensity, higher = more binding, comparable within an allelic series). The binding signal (HOXD13 [10]) was 9.44 upbm affinity estimate (log intensity, higher = more binding, comparable within an allelic series) and the binding signal (HOXB6 [7]) was 9.06 upbm affinity estimate (log intensity, higher = more binding, comparable within an allelic series).

AGTTCGAG was tested, and the binding signal (NKX2-4 [11]) was 11.3 upbm affinity estimate (log intensity, higher = more binding, comparable within an allelic series) and the binding signal (NKX2-4 [12]) was 11.6 upbm affinity estimate (log intensity, higher = more binding, comparable within an allelic series).

AGTGCAGA was tested, and the binding signal (NKX2-4 [11]) was 11.4 upbm affinity estimate (log intensity, higher = more binding, comparable within an allelic series) and the binding signal (NKX2-4 [12]) was 11.7 upbm affinity estimate (log intensity, higher = more binding, comparable within an allelic series).

With ACATTAAC the binding signal (HOXB6 [1]) was 10 upbm affinity estimate (log intensity, higher = more binding, comparable within an allelic series).

For CGGATATC, the binding signal (SIX6 [13]) was 10.9 upbm affinity estimate (log intensity, higher = more binding, comparable within an allelic series) and the binding signal (SIX6 [14]) was 10.8 upbm affinity estimate (log intensity, higher = more binding, comparable within an allelic series).

In the case of CGAGGCTC, the binding signal (HOXB6 [1]) is reported as 9.01 upbm affinity estimate (log intensity, higher = more binding, comparable within an allelic series), the binding signal (NKX2-6 [15]) is reported as 9.43 upbm affinity estimate (log intensity, higher = more binding, comparable within an allelic series) and the binding signal (HOXB6 [7]) is reported as 9.11 upbm affinity estimate (log intensity, higher = more binding, comparable within an allelic series).

For AAGCAGGC, the binding signal (HOXB6 [1]) was 9.08 upbm affinity estimate (log intensity, higher = more binding, comparable within an allelic series) and the binding signal (HOXB6 [7]) was 9.05 upbm affinity estimate (log intensity, higher = more binding, comparable within an allelic series).

GGACCCCC was tested, and the binding signal (HOXB6 [1]) was 8.73 upbm affinity estimate (log intensity, higher = more binding, comparable within an allelic series), the binding signal (NKX2-6 [16]) was 9.37 upbm affinity estimate (log intensity, higher = more binding, comparable within an allelic series) and the binding signal (NKX2-6 [17]) was 8.99 upbm affinity estimate (log intensity, higher = more binding, comparable within an allelic series). The binding signal (HOXB6 [7]) was 8.68 upbm affinity estimate (log intensity, higher = more binding, comparable within an allelic series).

With CGGATCCG the binding signal (HOXB6 [1]) was 9.01 upbm affinity estimate (log intensity, higher = more binding, comparable within an allelic series), the binding signal (MSX2 [18]) was 9.47 upbm affinity estimate (log intensity, higher = more binding, comparable within an allelic series) and the binding signal (ALX1 [19]) was 6.32 upbm affinity estimate (log intensity, higher = more binding, comparable within an allelic series). For the same sequence, the binding signal (ALX3 [2]) was 7.82 upbm affinity estimate (log intensity, higher = more binding, comparable within an allelic series), the binding signal (ALX1 [20]) was 6.18 upbm affinity estimate (log intensity, higher = more binding, comparable within an allelic series) and the binding signal (MSX2 [21]) was 9.48 upbm affinity estimate (log intensity, higher = more binding, comparable within an allelic series). The binding signal (ALX3 [3]) was 7.83 upbm affinity estimate (log intensity, higher = more binding, comparable within an allelic series), the binding signal (ALX3 [4]) was 7.82 upbm affinity estimate (log intensity, higher = more binding, comparable within an allelic series) and the binding signal (ALX3 [5]) was 7.74 upbm affinity estimate (log intensity, higher = more binding, comparable within an allelic series). For the same sequence, the binding signal (MSX2 [22]) was 9.45 upbm affinity estimate (log intensity, higher = more binding, comparable within an allelic series), the binding signal (NKX3-2 [23]) was 10.3 upbm affinity estimate (log intensity, higher = more binding, comparable within an allelic series) and the binding signal (ALX1 [24]) was 6.2 upbm affinity estimate (log intensity, higher = more binding, comparable within an allelic series). The binding signal (ALX3 [6]) was 7.82 upbm affinity estimate (log intensity, higher = more binding, comparable within an allelic series), the binding signal (HOXB6 [7]) was 8.86 upbm affinity estimate (log intensity, higher = more binding, comparable within an allelic series) and the binding signal (NKX3-2 [25]) was 10.3 upbm affinity estimate (log intensity, higher = more binding, comparable within an allelic series).

With AACTACTT the binding signal (HOXB6 [1]) was 9.54 upbm affinity estimate (log intensity, higher = more binding, comparable within an allelic series), the binding signal (NKX2-6 [15]) was 11.2 upbm affinity estimate (log intensity, higher = more binding, comparable within an allelic series) and the binding signal (HOXB6 [7]) was 10.1 upbm affinity estimate (log intensity, higher = more binding, comparable within an allelic series).

For AGCCTTGC, the binding signal (HOXB6 [1]) was 9.12 upbm affinity estimate (log intensity, higher = more binding, comparable within an allelic series), the binding signal (HOXA2 [26]) was 7.13 upbm affinity estimate (log intensity, higher = more binding, comparable within an allelic series) and the binding signal (HOXA2 [27]) was 10.3 upbm affinity estimate (log intensity, higher = more binding, comparable within an allelic series). For the same sequence, the binding signal (HOXA2 [28]) was 10.6 upbm affinity estimate (log intensity, higher = more binding, comparable within an allelic series), the binding signal (HOXA2 [29]) was 7.12 upbm affinity estimate (log intensity, higher = more binding, comparable within an allelic series) and the binding signal (HOXB6 [7]) was 8.94 upbm affinity estimate (log intensity, higher = more binding, comparable within an allelic series).

In the case of AGTCCCCC, the binding signal (HOXB6 [1]) is reported as 8.9 upbm affinity estimate (log intensity, higher = more binding, comparable within an allelic series), the binding signal (ALX1 [19]) is reported as 6.53 upbm affinity estimate (log intensity, higher = more binding, comparable within an allelic series) and the binding signal (ALX1 [20]) is reported as 6.37 upbm affinity estimate (log intensity, higher = more binding, comparable within an allelic series). For the same sequence, the binding signal (ALX1 [24]) was 6.41 upbm affinity estimate (log intensity, higher = more binding, comparable within an allelic series) and the binding signal (HOXB6 [7]) was 8.97 upbm affinity estimate (log intensity, higher = more binding, comparable within an allelic series).

With ATATCTAC the binding signal (SIX6 [13]) was 11 upbm affinity estimate (log intensity, higher = more binding, comparable within an allelic series).

AGATATCC was tested, and the binding signal (SIX6 [13]) was 10.9 upbm affinity estimate (log intensity, higher = more binding, comparable within an allelic series).

For ATAATACC, the binding signal (SIX6 [30]) was 10.4 upbm affinity estimate (log intensity, higher = more binding, comparable within an allelic series).

In the case of CCACGCTC, the binding signal (HOXB6 [1]) is reported as 8.98 upbm affinity estimate (log intensity, higher = more binding, comparable within an allelic series), the binding signal (PROP1 [31]) is reported as 6.83 upbm affinity estimate (log intensity, higher = more binding, comparable within an allelic series) and the binding signal (PROP1 [32]) is reported as 6.88 upbm affinity estimate (log intensity, higher = more binding, comparable within an allelic series). For the same sequence, the binding signal (PROP1 [33]) was 6.58 upbm affinity estimate (log intensity, higher = more binding, comparable within an allelic series) and the binding signal (HOXB6 [7]) was 9.03 upbm affinity estimate (log intensity, higher = more binding, comparable within an allelic series).

For CACCCGGG, the binding signal (HOXB6 [1]) was 9.01 upbm affinity estimate (log intensity, higher = more binding, comparable within an allelic series), the binding signal (HOXA2 [26]) was 7.01 upbm affinity estimate (log intensity, higher = more binding, comparable within an allelic series) and the binding signal (HOXA2 [27]) was 10.3 upbm affinity estimate (log intensity, higher = more binding, comparable within an allelic series). For the same sequence, the binding signal (HOXA2 [28]) was 10.5 upbm affinity estimate (log intensity, higher = more binding, comparable within an allelic series), the binding signal (HOXA2 [29]) was 7.11 upbm affinity estimate (log intensity, higher = more binding, comparable within an allelic series) and the binding signal (HOXB6 [7]) was 8.87 upbm affinity estimate (log intensity, higher = more binding, comparable within an allelic series).

In the case of ATAGATAC, the binding signal (SIX6 [13]) is reported as 10.9 upbm affinity estimate (log intensity, higher = more binding, comparable within an allelic series) and the binding signal (SIX6 [34]) is reported as 11.1 upbm affinity estimate (log intensity, higher = more binding, comparable within an allelic series).

With GATACATC the binding signal (SIX6 [30]) was 10.4 upbm affinity estimate (log intensity, higher = more binding, comparable within an allelic series).

In the case of ATAAAAGC, the binding signal (HOXB6 [1]) is reported as 9.53 upbm affinity estimate (log intensity, higher = more binding, comparable within an allelic series), the binding signal (MSX2 [21]) is reported as 10.9 upbm affinity estimate (log intensity, higher = more binding, comparable within an allelic series) and the binding signal (MSX2 [22]) is reported as 10.8 upbm affinity estimate (log intensity, higher = more binding, comparable within an allelic series). The binding signal (HOXB6 [7]) was 10.3 upbm affinity estimate (log intensity, higher = more binding, comparable within an allelic series).
